# KB-V1 MDR tox – qHTS assay for MDR1-selective chemotherapeutics: Primary screen using the drug-selected MDR subline cells KB-V1. AID 1347076, 2019. actives 3.4% (n = 400,000). Potency, µM (series often up to 46.1 µM), actives largely listed as cytotoxic. KB-V1 MDR cells viability, CellTiter-Glo, 72 h; note: potency is the fitted concentration of half-maximal effect; nearly all actives have a fitted effect of over 60% in size
#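 Compound-treated KB-V1 multidrug-resistant cells, 72 h, 37 degrees C; viability by CellTiter-Glo. Fitted qHTS curves give the values.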
# Nrf2 inh – Nrf2 qHTS screen for inhibitors; Potency, µM (top dose mostly 46 µM), inactives show top-dose activity change, negative = inhibition, actives largely listed as inhibitors; AID 504444, 2011; actives 2.1% (n = 360,000); A549 ARE-Fluc reporter, luciferase luminescence, 18-24 h; note: potency is the fitted concentration of half-maximal effect; nearly all actives have a fitted effect of over 60% in size
#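 A549 ARE_Fluc cells, 5000/well, 5% FBS OPTI-MEM; compounds in dose-response, 18-24 h at 37 °C/5% CO2; CellTiter-Fluor viability read (Ex 405/Em 525), then BugLite luciferase luminescence = Nrf2 activity.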
# Giardia killer – Small Molecules that selectively kill Giardia lamblia: qHTS | Giardia lamblia trophozoite viability | activity change, % at 7.66 µM, hits read low | actives 0.15% (n = 340,000) | AID 540267, 2011; in the data active = activity change below about -80%; inconclusive = between about -30% and that limit;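 note: parasites exposed to compound for two days anaerobically before the ATP read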
#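 Luminescence from cellular ATP indicates surviving trophozoites (100 cells/well) following 48 hrs anaerobic compound treatment at 37 deg C; signal develops 15-30 min at room temperature.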
# A549 viability – Nrf2 qHTS screen for inhibitors: counterscreen for cytotoxicity | actives 0.16% (n = 390,000) | Potency, µM (highest dose often 46 µM), for inactives: at the highest dose activity change, negative = cytotoxicity, actives largely listed as inhibitors | A549 ARE-Fluc cells, CellTiter-Fluor viability, 18-24 h | AID 504648, 2011; note: potency is the fitted concentration of half-maximal effect
#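 A549 ARE_Fluc cells in 5% FBS OPTI-MEM were exposed to compounds in concentration-response for 18-24 h at 37 deg C. Viability was read by CellTiter-Fluor fluorescence (Ex 405/Em 525) after 30 min, before the luciferase read.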
# PI4K2A inh – qHTS for small molecular inhibitors of PI4K2A | Phosphatidylinositol 4-kinase type 2-alpha (Homo sapiens), Q9BTU6 | purified PI4K2A, ADP-Glo luminescence, 1 h; stronger effect = lower value | activity change, negative = inhibition, % at 76.9 µM | actives 0.13% (n = 420,000) | AID 1346378, 2018; in the data active = activity change below about -50%; inconclusive = mostly about -30% to -49%;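 note: -100% = wells without enzyme as full effect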
# Target sequence (Q9BTU6 whole entry, looked up): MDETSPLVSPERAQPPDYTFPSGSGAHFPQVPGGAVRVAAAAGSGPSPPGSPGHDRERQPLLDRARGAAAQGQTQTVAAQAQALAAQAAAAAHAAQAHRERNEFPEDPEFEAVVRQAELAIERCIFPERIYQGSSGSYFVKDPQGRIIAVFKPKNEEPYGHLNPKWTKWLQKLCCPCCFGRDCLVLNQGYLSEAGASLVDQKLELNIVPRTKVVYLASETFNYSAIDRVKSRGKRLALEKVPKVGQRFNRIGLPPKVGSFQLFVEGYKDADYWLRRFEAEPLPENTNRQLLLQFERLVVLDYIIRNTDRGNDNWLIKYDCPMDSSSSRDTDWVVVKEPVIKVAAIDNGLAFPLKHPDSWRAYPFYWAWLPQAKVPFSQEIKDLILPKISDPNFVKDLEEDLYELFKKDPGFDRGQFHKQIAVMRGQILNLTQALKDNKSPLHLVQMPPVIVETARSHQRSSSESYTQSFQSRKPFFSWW
#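 Compounds are screened against recombinant PI4K2A using PI as substrate and ATP, the latter dispensed at 300 microM. Reactions run one hour at ambient temperature before ADP-Glo detection; full inhibition defined by wells lacking enzyme.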
# KB-3-1 cytotox – qHTS assay for MDR1-selective chemotherapeutics: Primary screen using the parental adenocarcinoma cell KB-3-1; KB-3-1 viability, CellTiter-Glo ATP luminescence, 72 h; actives 1.4% (n = 400,000); Potency, µM (series often up to 46.1 µM), usual class: cytotoxic; note: potency is the fitted concentration of half-maximal effect; nearly all actives have a fitted effect of over 60% in size
#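 Parental KB-3-1 adenocarcinoma cells in phenol-red-free DMEM with 10% FBS were pin-treated with compounds at several concentrations, incubated 72 h at 37 °C, and viability read by CellTiter-Glo luminescence; concentration-effect curves were fitted after normalization.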
# The depositor's hits bear a star; i = inactive; ? = inconclusive; / = not tested or not shown; ! = a repeat was not active. The list is not random: actives were taken first. Their share in the collection is about 5.7%. Unless noted, calls come from the whole dose curve; as a rule, active = well fitted curve in the direction sought with a large enough effect; inconclusive = small, poorly fitted or top-dose-only effect, or another doubt; inactive = no such curve, though single readings can be large; an effect the other way counts as inactive or inconclusive. Unless noted, % is set by controls: 0 for no effect and ±100 for the full control effect.
SMILES,KB-V1 MDR tox,Nrf2 inh,Giardia killer,A549 viability,PI4K2A inh,KB-3-1 cytotox
Cc1cccc(Nc2ncnc(N)n2)c1,i,18%,5,1%,-2,i
O=C(CN1c2cccc3cccc(c23)S1(=O)=O)N1CCN(c2ccccc2)CC1,9.2µM*,-4%,-5,9%,-4,i
Cc1ccc(CNc2nc3cc(-c4ccccc4C)sc3c(=O)n2C)c(C)c1,i,/,/,/,-6,?
CSc1ncccc1C(=O)Nc1nc2ccc(Oc3ccccc3)cc2s1,i,10µM*,?,-7%,-4,i
C/C(=N/NC(=O)c1ccco1)c1cccc(NC(=O)c2ccc(C)s2)c1,10µM*,1%,-7,-4%,2,i
O=C(c1ccc(Cl)c([N+](=O)[O-])c1)N1CCN(C(=O)c2ccco2)CC1,i,-1%,20,-1%,3,i
c1nc(NCC2CCCCO2)c2cc(-c3ccc4c(c3)OCO4)ccc2n1 (stereo not given),/,/,/,/,3,/
CC(=O)c1ccc(NC(=O)c2ccc3nc(-c4ccco4)c(-c4ccco4)nc3c2)cc1,i,?,1,-17%,-56*,i
CC(C)(C)OC(=O)Cc1nnc(-c2nc3ccccc3[nH]2)o1,/,?,/,-6%,/,/
CC(C)[C@@H]1Cc2[nH]c(=S)[nH]c(=O)c2[C@H](C)O1,5.8µM*,/,/,/,0,8.2µM*
Cc1cc2cc(C)c3nnc(SCC(=O)NCc4ccc5c(c4)OCO5)n3c2cc1C,?,?,6,-14%,-9,i
Oc1cccc2ccc(/C=C/c3ccccc3Br)nc12,?,6%,1,2%,-7,?
O=c1[nH]cnc2n[nH]nc12,?,/,/,/,/,1.5µM*
Cc1ccc(-n2c(-c3ccccc3)c[n+]3c2CCc2ccccc2-3)c(C)c1,i,4.1µM*,2,?,-3,4.6µM*
COc1cc(F)c(S(=O)(=O)N2CCN(S(=O)(=O)c3cccc(N)c3)CC2)c(F)c1,/,0%,/,2%,/,/
Cc1[nH]nc(N=CC2=C(O)CC(c3ccco3)CC2=O)c1-c1ccccc1 (stereo not given),16µM*!,-17%,7,-5%,3,i
COC(=O)C1NN=C(C(=O)c2ccccc2)C1c1ccccc1 (stereo not given),15µM*,13%,0,-5%,5,i
Cn1nnnc1SCCNCc1ccccc1OCc1ccc(Cl)cc1Cl,/,12µM*,6,-1%,-9,/
COc1cccc(NC(=O)c2cccc(N3C(=O)C4C5C=CC(C5)C4C3=O)c2)c1 (stereo not given),i,18µM*,-6,?,-2,i
COc1cccc(C(=O)Oc2c(CN3CCOCC3)cc(Cl)c3cccnc23)c1,7.3µM*,?,-1,?,-21,?
COC(=O)c1cccc(NC(=O)NC(=O)c2ccc(Cl)cc2)c1,i,10µM*,-12,-21%,7,i
Cc1c[nH]c2cccc(-c3c(Cl)cccc3Cl)c12,/,/,/,/,0,/
Cn1c(=O)c2[nH]c(Cc3cccc4ccccc34)nc2n(C)c1=O,?,21µM*,12,-8%,-1,i
CNC(=O)CN(C1CCCCC1)S(=O)(=O)c1ccc(F)cc1,i,12%,-6,-1%,6,i
O=[S+]([O-])(c1ccc2ncsc2c1)N1CCN([S+](=O)([O-])c2c(F)cccc2F)CC1,/,10%,/,-1%,/,/

# High-throughput results from PubChem.
